Vif-APOBEC3G blk: inhibitors of Vif-APOBEC3G interaction. HeLa A3G-eYFP + Vif (tagged APOBEC3G with the HIV-1 protein that degrades it), YFP fluorescence, overnight. Potency, µM (top dose mostly 46.1 µM), inactives show top-dose activity, negative = active, usual class: inhibitors. 410,000 compounds, 0.076% hits. AID 602310; further: potency means the concentration at half of the fitted maximal effect; on the % scale 0 is the no-effect control and ±100 the full control effect; nearly all actives have a fitted effect of over 60% in size
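Read-out is eYFP fluorescence (Ex 488/Em 500-530) from Vif-expressing HeLa A3G-eYFP cells; more signal means A3G escaped Vif-mediated degradation. Cells plated overnight, compound pinned in, incubated overnight at 37 deg C.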
Vif-A3F inh: inhibitors of Vif-A3F interaction; HeLa A3F-eYFP + Vif (tagged APOBEC3F with the HIV-1 protein that degrades it), YFP fluorescence increase; Potency, µM (titrated, usually from 46.1 µM), without a hit: top-dose activity, negative = active; 390,000 compounds, 0.2% hits; AID 602313; further: potency means the concentration at half of the fitted maximal effect; % of control where 0% means no effect; nearly all actives have a fitted effect of over 65% in size
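Fluorescence increase (Ex 488/Em 500-530) after overnight compound treatment at 37 deg C flags inhibition of Vif-driven A3F-eYFP loss in stable HeLa A3F-eYFP/Vif cells seeded overnight beforehand.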
TSHR antag: blocks TSH signaling through the human TSH receptor | TSHR-expressing cells, TSH-stimulated cAMP HTRF, 2 h; hits give low values | activity change, negative = inhibition, % at 11.5 µM | 330,000 compounds, 0.2% hits;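 active means activity change below a set negative limit, meaning inhibition stronger than a set level, cut at about -70% in these data; inconclusive means activity change between two set negative limits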; further: on the % scale 0 is the no-effect control and ±100 the full control effect
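Cell-based HTRF cAMP assay; TSHR cells + compound, TSH EC80 (4nM final), 2 h, 37 deg C. Lysis with anti-cAMP cryptate and cAMP-d2, 30 min RT, read 665/620 nm.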
PLK1 PBD block: inhibitors of human PLK1 polo-box domain binding | P53350 | Plk1 PBD binding of FITC phosphopeptide, fluorescence polarization | Potency, µM, for inactives: max response, negative = inhibition, actives largely listed as inhibitors | 360,000 compounds, 2.8% hits; further: potency means the concentration at half of the fitted maximal effect; series mostly up to about 57 µM; on the % scale 0 is the no-effect control and ±100 the full control effect; nearly all actives have a fitted effect of over 65% in size
Target sequence (P53350 whole entry, looked up, the tested form may be a part): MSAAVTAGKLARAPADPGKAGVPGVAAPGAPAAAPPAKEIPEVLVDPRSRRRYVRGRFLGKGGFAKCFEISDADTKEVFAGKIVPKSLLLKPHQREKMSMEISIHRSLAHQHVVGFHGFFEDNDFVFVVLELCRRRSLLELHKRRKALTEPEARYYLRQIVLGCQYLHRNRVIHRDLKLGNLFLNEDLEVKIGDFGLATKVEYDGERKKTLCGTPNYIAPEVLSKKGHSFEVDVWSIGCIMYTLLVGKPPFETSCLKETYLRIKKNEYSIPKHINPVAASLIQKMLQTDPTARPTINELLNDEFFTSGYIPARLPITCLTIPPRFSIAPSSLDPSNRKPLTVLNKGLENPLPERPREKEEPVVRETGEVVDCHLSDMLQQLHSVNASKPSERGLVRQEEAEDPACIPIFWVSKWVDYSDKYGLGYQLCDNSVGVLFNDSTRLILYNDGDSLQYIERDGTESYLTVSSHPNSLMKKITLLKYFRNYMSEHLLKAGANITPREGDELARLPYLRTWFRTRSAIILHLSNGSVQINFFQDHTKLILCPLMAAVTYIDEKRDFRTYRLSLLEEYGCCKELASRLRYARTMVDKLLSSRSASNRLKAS
VDR inh: vitamin D3 receptor (human) inhibition | P11473 | VDR-SRC2-3 peptide fluorescence polarization, 2 h | Potency, µM, without a hit: max response, negative = inhibition, actives largely listed as inhibitors | 400,000 compounds, 0.93% hits | AID 504847; further: potency means the concentration at half of the fitted maximal effect; on the % scale 0 is the no-effect control and ±100 the full control effect
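Compounds are added to VDR with labelled SRC2-3 coactivator peptide and held 2 h at room temperature. Inhibition of the VDR–peptide interaction is then read as a change in fluorescence polarization.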
Active calls of the source: *; ? = inconclusive; . = no result shown; [ ] = remark or other dose. Only some compounds are listed: those with a hit (about 3.1% of all), similar ones and a draw of the others. Unless noted, the call rests on the fitted dose curve; in most records, active means well fitted curve in the direction sought with a large enough effect; inconclusive means small, poorly fitted or top-dose-only effect, or another doubt; inactive means no such curve, though single readings can be large; an effect the other way counts as inactive or inconclusive.

SMILES	Vif-APOBEC3G blk	Vif-A3F inh	TSHR antag	PLK1 PBD block	VDR inh
CC1CCN(S(=O)(=O)c2cccc(-c3nnc(-c4cccnc4)o3)c2)CC1	-1%	-8%	1	15µM*	?
Cn1c(=O)n(-c2ccc(C(C)(C)C#N)cc2)c2c3cc(-c4cnc5ccccc5c4)ccc3ncc21	5%[92.2 µM]	.	.	.	.
CCOC(=O)c1ccccc1NC(=O)CN(c1ccccc1)S(=O)(=O)c1ccc(OCC)cc1	5%	1%	.	.	-11%
O=C1c2cccc3c([N+](=O)[O-])c(O)cc(c23)C(=O)N1Nc1ccccc1	?	10µM*	-3	27µM*	?
CCc1ccc(-n2cccc2/C=C2/C(=N)N3C(=NC2=O)SN=C3S(C)(=O)=O)cc1	-22%	-13%	?	13µM*	?
COc1ccccc1NS(=O)(=O)c1ccc(O)c(NC(=S)NCC2CCCO2)c1 (stereo not drawn)	0%	-4%	-1	13µM*	-30%
C[C@H]1COC(=O)O1	.	.	.	.	3%
O=C(O)c1c2c(nc3ccccc13)CCCC2	-2%	.	.	.	.
CN1CCN(c2ncc3nc(-c4ccccc4)c(=O)n(CCC#N)c3n2)CC1	.	.	.	.	8%
O=C(NCc1ccccc1Cl)c1c2c(nc3ccccc13)C(=O)N(C1CCCCC1)C2	0%	-3%	.	.	8%
CC(C)OC(=O)c1ccc(N2CCN(c3ccc(F)cc3)CC2)nc1	1%	-8%	-18	27µM*	?
O=C(CN1C(=O)CC(c2ccco2)Sc2ccccc21)Nc1cccc(C(F)(F)F)c1 (stereo not drawn)	-25%	2%	.	.	-3%
CCOC(=O)c1ccc2c(c1)N(CC(=O)N(C)c1ccccc1)C(=O)c1ccccc1S2	1%	-5%	.	.	0%
O=[N+]([O-])c1ccccc1NC(=S)N/N=C/c1ccc(O)c(O)c1	-9%	2%	-3	12µM*	?
O=C(Nc1cccc2ccccc12)c1ccccc1	-4%	-13%	-82*	-1%	1%
COc1ccc(NC(=O)c2sc3nc(N4CCOCC4)c4c(c3c2N)CCCC4)cc1	5%	-6%	.	3%	.
O=S(=O)(c1ccccc1)N1CCN(S(=O)(=O)c2ccc(F)cc2)CC1	1%	3%	-20	-11%	2%
COc1ccccc1NC(=O)C1CCC(CNS(=O)(=O)c2ccc3c(c2)CC(C)N3C(C)=O)CC1 (stereo not drawn)	-3%	1%	.	.	-3%
Nc1nc(SCC(=O)NCCO)nc2sc3c(c12)CCCC3	-2%	-4%	2	24µM*	-1%
CC[C@@H]1Cn2c(c3nc(-c4cc(Cl)cc(Cl)c4Cl)nc-3n(C)c2=O)N1	.	.	.	.	0%
O=C(Nc1ccc(Nc2ccccc2)cc1)C(Cl)Cl	-25%	3%	0	-9%	5%
COc1ccc(NC(=O)CSc2nc(-c3ccc(C)cc3)cc(C(F)(F)F)c2C#N)cc1	1%	-4%	2	-5%	-5%
O=C(c1ccc2c(c1)N(Cc1ccc(F)cc1)C(=O)c1ccccc1S2(=O)=O)N1CCCCC1	.	.	.	.	-5%
O=[N+]([O-])c1ccc2nc(CO)[nH]c2c1	-4%	.	.	.	.
CSC1=NSC2=NC(=O)/C(=C\c3ccc(OC(=O)c4ccco4)cc3)C(=N)N12	-4%	-3%	-10	?	-1%
SMILES	Vif-APOBEC3G blk	Vif-A3F inh	TSHR antag	PLK1 PBD block	VDR inh
Cc1c(Br)c([N+](=O)[O-])nn1CCCC(=O)Nc1sc2c(c1C#N)CCC2	0%	-3%	-11	5.3µM*	?
O=C(NC1CCCCC1)C(=S)N1CCOCC1	11%	8%	11	24µM*	-15%
NS(=O)(=O)c1cccc(NC(=O)c2cccs2)c1	1%	2%	0	13µM*	25µM*
Oc1cccc(C(=S)N2CCC(Cc3ccccc3)CC2)c1	0%	-1%	0	21µM*	?
COc1ccccc1-c1nnc(SCC(=O)NC2CCCCC2)o1	-1%	-11%	-1	27µM*	?
CCN(CC)c1ccc(/C=N/Nc2ccccc2)c(O)c1	-15%	0%	3	?	79µM*
CCOC(=O)c1sc(NC(=O)/C=C/c2ccc(F)cc2)nc1C	0%	?	2	21µM*	-13%
COC(CNC(=O)c1ccc2nc(-c3ccccc3)c(-c3ccccc3)nc2c1)OC	1%	-1%	0	?	-11%
COc1cc(CC(=O)NC(c2ccccc2)c2ccccc2)cc(OC)c1OC	-1%	9%	-24	21µM*	?
CC(=O)c1cccc2c(O)c(C3=Nc4ccccc4C3=O)[nH]c12	-15%	4%	1	?	56µM*
C[C@@]12C(=O)Nc3ccc(F)cc3C(=O)N1[C@H]1c3ccccc3OC[C@@H]1[C@@H]2c1ccccc1	-6%	-1%	-11	24µM*	-18%
Clc1ccc(-c2nnn3c2nc(NC2CCCCC2)c2ccccc23)cc1	-3%	9%	.	.	-10%
Cc1cc(C)n2nc(CC(=O)NCc3ccc(F)cc3)nc2n1	2%	20%	14	27µM*	-26%
Cc1ccc2c(c1)C(=O)C(=O)N2Cc1ccc(Cl)cc1	-11%	-3%	15	?	25µM*
COc1ccc(N2C(=O)C3CC(C)=C(C)CC3C2=O)c(OC)c1 (stereo not drawn)	2%	5%	17	0%	-2%
c1ccc(SCCc2ccncc2)cc1	-4%	3%	-7	21µM*	1%
Cc1cnc2ccc3ccccc3c2c1C	2%	.	.	.	.
C=CCNC(=O)Nc1cc(Cl)ccc1OC	-6%	-6%	-5	27µM*	-10%
CCN(CC)CCOc1ccc(-c2nc3cc(Cl)ccc3s2)cc1	.	.	.	.	1%
CCc1nn(CC(=O)NCc2ccccc2Cl)c(=O)c2cc3ccccc3n12	3%	-13%	.	.	9%
O=C(Nc1nnc(-c2ccncc2)o1)c1ccccc1	4%	?	6	7.5µM*	?
O=C(CCCC(=O)OCC(=O)c1cccs1)Nc1ccc(Oc2ccccc2)cc1	1%	1%	-6	30µM*	-9%
N#Cc1ccccc1-c1csc(N2CCC(C(N)=O)CC2)n1	.	.	17	.	.
Brc1ccc[n+](CCC2CCCCC2)c1	0%	.	.	.	.
Oc1c(Cl)cc(Cl)cc1CNc1nccs1	2%	-2%	-7	1%	3%

Screening results from PubChem BioAssay.
